# SMARCA2 act – increases SMARCA2 function in MMTV reporter cells | MG213 cells, MMTV-luciferase reporter, dexamethasone, overnight | 1% of 370,000 active | activation, % at 9.1 µM; in the data active = activation above about 7.8%;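 note: 0% = vehicle wells and 100% = reference activator wells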
# DAX1 inh-1 – NR0B1 (DAX1) inhibition | HEK293 Gal4-DAX1 luciferase reporter, luminescence | 0.99% of 340,000 active | inhibition, % at 6.75 µM | P51843;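 active = inhibition above the mean over all tested compounds plus 3 SD, cut at about 4.2% in these data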;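 note: 0% = DAX1-transfected cells with DMSO and 100% = empty-vector control cells with DMSO; inhibition shows as a rise in luminescence from relieved DAX1 repression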
# hgDAF-12 ag – hgDAF-12 agonism, primary luciferase screen. activation, % at 6.8 µM. 1.8% of 370,000 active. HEK293 GAL4-hgDAF12 UAS-luciferase reporter, agonist luminescence; normalized to butyrate control;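 active = activation above a cutoff set at the mean of all screened compounds plus 3 SD, cut at about 10% in these data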;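 note: 0% = DMSO wells and 100% = sodium butyrate wells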
# hcDAF12 agonist – activates DAF-12 receptor from parasite H. contortus; HEK293 hcDAF-12 lit1-tk-luc reporter, luminescence; 0% DMSO, 100% Δ7-dafachronic acid; 1.4% of 370,000 active; activation, % at 6.8 µM;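 active = activation above the mean of all tested compounds plus 3 SD, cut at about 5.5% in these data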;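 note: 100% = response to 3 µM Δ7-dafachronic acid high control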
# ssDAF-12 act – S. stercoralis DAF-12 activation, primary screen. HEK293 ssDAF-12/GRIP1 lit1-tk-luc reporter, luminescence; % of 3 µM dafachronic acid response. activation, % at 6.8 µM. 1% of 370,000 active;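 active = activation above the mean over all tested compounds plus 3 SD, cut at about 0.9% in these data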;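 note: 0% = DMSO-only wells and 100% = 3 µM delta7-dafachronic acid wells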
# DAX1 inh-2 – DAX1 (NR0B1) inhibition, primary screen; HEK293T StAR-luciferase reporter, SF-1/DAX-1 repression relief; inhibition, % at 6.8 µM; 1.1% of 370,000 active; AID 652010;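 active = inhibition above the mean over all tested compounds plus 3 SD, cut at about 3.6% in these data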;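 note: 0% = DAX-1 cells with DMSO and 100% = cells lacking DAX-1 with DMSO; higher inhibition means more luminescence from relief of DAX-1 repression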
# hgDAF12 conf – confirmation of H. glycines DAF-12 agonists | shares compounds with hgDAF-12 ag | HEK293 GAL4-hgDAF12 luciferase reporter, agonist mode; percent of butyrate response | 80% of 3,300 active | activation, % at 6.8 µM;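 active = mean activation over triplicate wells above the hit cutoff derived from the earlier primary screen, cut at about 11% in these data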;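 note: 0% = DMSO low control and 100% = 2 mM sodium butyrate high control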
# LXR ag 2 – activates human LXR-beta, counter-screen for DAF-12 agonists. activation, % at 6.8 µM. 3,300 tested, under 10 active. HEK293 Gal4-LXR luciferase reporter, 24 h. AID 743051. shares compounds with hgDAF-12 ag;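 active = mean activation of the triplicate above a set limit carried over from the primary screen, none filed active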
# Target sequence (P55055 whole entry, looked up, the tested form may be a part): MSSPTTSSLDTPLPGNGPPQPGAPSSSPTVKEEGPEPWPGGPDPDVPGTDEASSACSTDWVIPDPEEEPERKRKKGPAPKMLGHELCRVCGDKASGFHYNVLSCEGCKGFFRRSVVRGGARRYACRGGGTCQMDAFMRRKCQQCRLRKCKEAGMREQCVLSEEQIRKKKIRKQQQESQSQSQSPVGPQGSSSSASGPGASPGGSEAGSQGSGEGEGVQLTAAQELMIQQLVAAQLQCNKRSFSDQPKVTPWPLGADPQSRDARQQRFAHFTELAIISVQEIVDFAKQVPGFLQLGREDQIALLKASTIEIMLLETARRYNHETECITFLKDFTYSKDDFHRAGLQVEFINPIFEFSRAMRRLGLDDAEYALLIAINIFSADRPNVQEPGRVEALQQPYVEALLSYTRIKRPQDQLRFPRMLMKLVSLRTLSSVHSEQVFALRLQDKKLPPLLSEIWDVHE
# * marks the source's active call; other numbers are inactive results; · = not tested or not shown. The list is not random: actives were taken first. Their share in the collection is about 4.8%.
SMILES,SMARCA2 act,DAX1 inh-1,hgDAF-12 ag,hcDAF12 agonist,ssDAF-12 act,DAX1 inh-2,hgDAF12 conf,LXR ag 2
CCOC(=O)[C@]12CCCCC/C=C\1N(Cc1ccc(OC)cc1)C(=O)[C@H]2CC(=O)NCc1cccs1,-3,·,4,-2,0,0,·,·
COc1ccc(-c2nnc(SCC(=O)c3ccc[nH]3)o2)cc1,5,0,14*,5,1,3,15*,1
Cc1c(C(=O)Nc2cccnc2)oc2ccc(Br)cc12,7,4,14*,5,1.7*,1,14*,1
COC(=O)C1=C(C)N(Cc2ccc(C(F)(F)F)cc2)C(=NCc2ccc(C(F)(F)F)cc2)NC1c1ccccc1C(F)(F)F (configuration not stated),-1,·,0,-1,-1,0,·,·
Cc1ccccc1CN1CCCCC(NC(=O)c2cccc(F)c2)C1=O (configuration not stated),-3,·,0,-1,-2,-2,·,·
CCOc1ccc(-c2ccc(SCC(=O)Nc3nnc(C)s3)nn2)cc1,2,1,13*,1,0,4.3*,17*,1
Cc1cccc(Nc2nc3ccccc3s2)c1C,2,1,21*,5,1.3*,3,20*,1
CC(=O)Oc1ccc(-c2csc(Nc3ccccn3)n2)cc1,-3,2,16*,6,0,3.9*,14*,1
COc1ccc(N2Cc3ccccc3C2)cc1Cl,0,0,14*,0,0,-2,6,0
Nc1nccc(-c2cc(-c3ccc(Cl)cc3Cl)no2)n1,5,10*,15*,5.7*,1.9*,2,20*,1
Nc1nnc(CC(=O)N/N=C/c2ccc(-c3cccc(C(=O)O)c3)o2)s1,2,-1,14*,-1,-1,2,3,0
O=C(CC(NC(=O)OCc1ccccc1)c1nn[nH]n1)OCc1ccccc1 (configuration not stated),5,2,13*,3,1,2,11*,1
O=C(OCc1cccnc1)C1=Cc2ccccc2OC1,0,-1,14*,-1,-1,1,3,0
COC(=O)C1CCN(C(=O)COC(=O)c2ccc3[nH]c4c(c3c2)CCCC4)CC1,0,0,0,-1,-1,-1,·,·
O=C(Nc1ccc2c(c1)OCO2)Nc1ccc2c(c1)OCO2,4,1,22*,5,1,4.0*,17*,1
COC(=O)C1CN(C2CCCC2)CCS(=O)(=O)N1Cc1ccc(Cl)cc1 (configuration not stated),-2,·,-4,0,-2,-1,·,·
CCNS(=O)(=O)c1ccc(OC)c(C)c1,-4,0,0,-1,-2,0,·,·
CC(C)(C)c1ccc(NC(=O)c2ccsc2)cc1,8,·,17*,6.5*,1.0*,3,16*,1
CCCC[C@H]1C2CC(OC(=O)Nc3ccccc3C(F)(F)F)C(C2)[C@H]2CCCCN21 (some centres not stated),-3,·,2,-2,-1,0,·,·
O=C(NCCc1c[nH]c2ccccc12)c1cnc2n(c1=O)CCS2,-7,0,0,2,1,1,·,·
COC(=O)C1CN(C2CCCC2)CCS(=O)(=O)N1Cc1cn(Cc2ccc(Cl)cc2)nn1 (configuration not stated),-1,·,1,-2,-2,0,·,·
CC1=Nc2ccccc2N=C(NC(=O)c2ccccc2)C1c1ccccc1 (configuration not stated),-3,3,19*,0,0,2,1,0
Cc1ccc(NC(=O)c2ccc(Cn3cc(Br)cn3)o2)cc1,1,-2,0,-3,-1,-2,·,·
COc1ccc2cc3cc(C(=O)Nc4ccc(F)cc4)sc3nc2c1,·,·,4,1,-1,·,·,·
O=S(=O)(c1cccs1)N1CN(Cc2ccc(Cl)cc2)c2nc3ccccc3nc21,-1,0,4,1,-1,1,·,·
SMILES,SMARCA2 act,DAX1 inh-1,hgDAF-12 ag,hcDAF12 agonist,ssDAF-12 act,DAX1 inh-2,hgDAF12 conf,LXR ag 2
COC(=O)[C@]12C[C@H](CC(=O)NCc3cccs3)C(=O)N(Cc3ccccc3)C1=C[C@H](C(C)(C)C)O[C@@H]2C,-5,·,-1,0,-1,0,·,·
Cc1ccccc1C(=O)N(Cc1ccccn1)CC1CCCO1 (configuration not stated),1,·,3,-2,0,1,·,·
COc1cccc(NC(=O)Nc2nc3ncccn3c2-c2ccc(F)c(F)c2)c1,0,·,4,0,-1,-1,·,·
O=C(c1ccncc1)N1CC[C@H]2[C@H](CCCN2Cc2cc(F)cc(F)c2)C1,-2,·,-2,0,-1,-1,·,·
CCCCCC1CC(=O)C=C(C)C1C(=O)OC (configuration not stated),-6,2,-2,-2,-1,1,·,·
CCOC(=O)Cn1nnnc1C(CC)N(Cc1cccs1)Cc1cc2cc(C)ccc2[nH]c1=O (configuration not stated),-2,0,-1,0,-1,0,·,·
COc1ccc(OCc2cc(C(=O)NC3Cc4ccccc4C3)no2)c(Cl)c1,-1,-1,15*,2,0,-1,2,0
CC(C)=CC(=O)Nc1ccc(Br)cc1,5,4,16*,3,-1,3,15*,1
COC(=O)[C@]12C[C@H](CC(=O)N3CCOCC3)C(=O)N(Cc3ccccc3)C1=C[C@H](C(C)C)O[C@@H]2C1CC1,2,·,4,2,0,-1,·,·
Cc1cccc(NC(=O)c2ccc3c(c2)OCCO3)c1,4,-3,17*,5,-1,2,18*,1
CCCC[C@H]1C2CC(OC(=O)Nc3ccc(C)cc3)C(C2)[C@H]2CCCCN21 (some centres not stated),-3,·,-1,0,-1,0,·,·
N/C(=N\OC(=O)Cc1ccccc1)c1ccccc1Cl,5,-1,14*,4,0,2,6,0
CCSCC(C)(C)n1[nH]c2ccccc2c1=O,4,0,14*,0,-1,0,-2,0
COc1ccc(O)c(C(=O)CC(=O)c2ccccc2C)c1,2,4.8*,23*,3,0,1,10,1
CC(=O)N1[C@@H](CO)[C@@H](c2ccc(-c3cccc(F)c3)cc2)[C@@H]1CNCC1CCC1,0,·,0,0,0,0,·,·
O=C(N/N=C/c1ccc(N2CCOCC2)cc1)c1cccs1,5,1,20*,3,-1,4.4*,14*,1
CC(C)c1cc(C(C)C)c(S(=O)(=O)N2CCC(c3cn4ccccc4n3)CC2)c(C(C)C)c1,-1,·,-1,-2,-1,-2,·,·
COc1ccc(NC(=O)Nc2cccc(C)n2)cc1,2,2,17*,2,-1,2,12*,0
O=C1c2ccccc2/C(=C\c2ccc(Br)nc2)N1c1ccccc1,0,·,2,1,1,1,·,·
